Compounds with a hit are over-represented: about 2.5% of the library has one in this group of screens.
Cruzain Triton: blocks cruzain activity in presence of Triton detergent; P25779; purified cruzain, Z-FR-AMC fluorescence, 0.01% Triton; Potency, µM, for the others: max response, negative = inhibition, usual class: inhibitors; 0.43% of 200,000 active;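 further: plate controls were neutral wells for no effect and buffer without enzyme for full effect; nearly all actives have a fitted effect of over 40% in size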
Target sequence (P25779 123-467 limits assumed): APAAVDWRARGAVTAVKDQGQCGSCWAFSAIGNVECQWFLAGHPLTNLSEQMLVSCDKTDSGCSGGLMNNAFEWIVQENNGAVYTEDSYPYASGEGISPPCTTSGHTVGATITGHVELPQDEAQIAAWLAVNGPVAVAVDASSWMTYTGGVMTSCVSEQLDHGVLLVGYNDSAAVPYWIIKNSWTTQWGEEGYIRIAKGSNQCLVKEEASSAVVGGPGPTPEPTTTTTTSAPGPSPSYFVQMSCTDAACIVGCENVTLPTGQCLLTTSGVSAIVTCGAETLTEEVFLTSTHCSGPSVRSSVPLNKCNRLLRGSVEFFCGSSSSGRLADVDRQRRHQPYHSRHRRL
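In this qHTS format, compounds are incubated with 1.5 nM cruzain for 15 min at room temperature before 2 uM Z-FR-AMC is added. Release of AMC is followed at 360/450 nm, and progress is taken as the 60 s fluorescence difference.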
Cruzain inh noDet: blocks cruzain activity in detergent-free assay | P25779 | purified cruzain, Z-FR-AMC fluorescence, no detergent | Potency, µM, inactives show max response, negative = inhibition, most hits filed as inhibitors | 2.3% of 200,000 active | AID 1476;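 further: plate controls were enzyme without inhibitor for no effect and buffer without enzyme for full effect; nearly all actives have a fitted effect of over 40% in size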
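Detergent-free condition (0.00005% Triton X-100) in acetate buffer pH 5.5 with DTT. 1.5 nM enzyme and compound were pre-mixed 15 min, then 2 uM Z-FR-AMC substrate added; reaction progress from fluorescence change between first and third reads (60 s).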
An asterisk follows results filed as active; ? = inconclusive. The call rests on the fitted dose curve; in most records, active means well fitted curve in the direction sought with a large enough effect; inconclusive means small, poorly fitted or top-dose-only effect, or another doubt; inactive means no such curve, though single readings can be large; an effect the other way counts as inactive or inconclusive. Potency means the concentration at half of the fitted maximal effect.

SMILES	Cruzain Triton	Cruzain inh noDet
Cc1ccc(-c2nn(CC(=O)Nc3cccc(C(F)(F)F)c3)c(=O)c3ccccc23)cc1	-4%	-17%
CCOC(=O)c1ccc(N2Cc3ccccc3C2=N)cc1	1%	-21%
COc1ccc2[nH]cc(CCN=C(NC(=O)c3ccccc3F)Nc3nc(C)cc(C)n3)c2c1	1%	0%
COc1cccc(NC(=O)CSc2ncnc3c2oc2ccccc23)c1	-4%	22%
O=C(O)c1ccc2nc(-c3ccccc3)sc2c1	-5%	-8%
COc1ccc(-c2nc3sc(CCNC(=O)c4ccc(C(C)(C)C)cc4)c(C)n3n2)cc1	3%	-23%
CCOc1ccccc1-n1nnnc1SCC(=O)Nc1cc(C)on1	3%	1%
NC(=O)c1c(NC(=O)c2ccc(S(=O)(=O)N3CCOCC3)cc2)sc2c1CCCCC2	-4%	?
CN1CCN(C2=C(Cl)C(=O)N(c3ccc(Cl)c(Cl)c3)C2=O)CC1	2.8µM*	2.5µM*
COc1ccc(Nc2nc3ccccc3n3c(N)nnc23)cc1	-5%	-2%
O=C(Nc1ccccc1)C1CCN(S(=O)(=O)c2ccc3[nH]c4c(c3c2)CCCCC4)CC1	-2%	16µM*
O=C(Nc1cccc(NC(=O)c2ccccc2Cl)c1)c1cccc(Br)c1	2%	7.9µM*
CC(/C=C/C=C(C)/C=C/C(=O)O)=C\C=C\C=C(C)\C=C\C=C(C)\C=C\C(=O)O	-14%	?
O=C(NCCOCCO)C(=O)Nc1c2c(nn1-c1ccc(F)cc1)CSC2	-9%	?
O=C(Nc1nc2ccccc2n1CCN1CCCCC1)C1CCCCC1	1%	-5%
CCn1c(NC(=O)C2CCCCC2)nc2ccccc21	-4%	-25%
O=S(=O)(Nc1nc2ccc(S(=O)(=O)N3CCCC3)cc2s1)c1ccc(F)cc1	-9%	16µM*
C#CCOCCOCCOCCNc1nc(N2CCN(C(=O)Cn3cc(CCCN=C(N)N)nn3)CC2)nc(N2CCN(C(=O)[C@H]([C@@H](C)CC)n3cc(CCCN=C(N)N)nn3)CC2)n1	25µM*	20µM*
CC(=O)C1=C(C)NC(SCC(=O)c2ccc(Cl)cc2Cl)=C(C#N)C1c1ccco1 (configuration not stated)	-10%	32µM*
Cc1ccc(S(=O)(=O)N2CCCc3cc(NC(=O)c4ccc(C(C)(C)C)cc4)ccc32)cc1	4%	3.2µM*
Cc1ccc(NC(=O)CN2C(=O)C(c3ccccc3)=NC2(C)C)cc1C	-4%	-9%
CCOC(=O)Nc1ccc2c(CN3C(=O)NC4(CCCC4)C3=O)cc(=O)oc2c1	-23%	-8%
Cc1cccc(NC(=O)C2CCN(S(=O)(=O)c3ccc4[nH]c5c(c4c3)CCCCC5)CC2)c1	1%	13µM*
COc1ccc(C)cc1NC1(c2ccccc2)C(=O)c2ccccc2C1=O	-5%	?
CCOC(=O)C1(C(C)C)Oc2ccccc2C(c2ccc(OC)cc2)=C1C(=O)OC (configuration not stated)	-2%	11%
SMILES	Cruzain Triton	Cruzain inh noDet
C[N@@+]1(CC[N@@+]2(C)CCC[C@H]2c2cccnc2)CCC[C@@H]1c1cccnc1	-2%	-9%
Cc1nn(CC(=O)NCc2ccccc2Cl)c(=O)c2cccn12	-9%	0%
C[C@@H](C(=O)Nc1ccc2ccccc2c1)[C@H]1C[C@]1(C)[C@H](NS(=O)(=O)c1ccc2ccccc2c1)c1ccccc1	2%	10µM*
COC(=O)c1cc(=O)n(CCc2ccc(OC)cc2)c(=Nc2ccc(F)c(Cl)c2)s1	0%	-20%
COc1ccc(/C=N/NC(=O)c2cccc(NC(=O)c3ccc(Cl)cc3)c2)c(OC)c1	-7%	?
COc1ccccc1Cn1c(=O)c2ccccc2n2c(Sc3ncnc4sccc34)nnc12	-1%	16µM*
COc1ccc(/C=C/C(=O)Nc2ccc(-n3nncc3-c3ccc(OC)c(OC)c3)cc2)cc1OC	-15%	?
COc1ccc(-c2nn(-c3ccccc3)cc2/C=C/C(=O)OCC(=O)Nc2cccc(C#N)c2)cc1	0%	32µM*
COc1ccc(NC(=O)Cn2cc(C(=O)c3ccccc3OC)c(=O)c3ccc(C)nc32)cc1OC	-3%	27%
COc1nc(OC)nc(N2CCCCCC2)n1	-4%	4%
COc1ccc(OC)c2sc(NC(=O)c3ccc(Cl)s3)nc12	5%	-7%
Cc1nnc(SCC(=O)Nc2ccc(S(=O)(=O)N3CCCC3)cc2)n1N	2%	-6%
COc1ccc(-c2nnc(NC(=O)c3ccc(S(=O)(=O)N4CCc5ccccc5C4)cc3)o2)cc1	-1%	-10%
COc1cccc(CNC(=O)c2ccc3c(c2)nc2n3CCOC2)c1OC	2%	7%
CC(C)(C)NC(=O)C(Cc1ccccc1)NS(=O)(=O)c1cccc2nsnc12 (configuration not stated)	2%	4%
Cc1cccc(Nc2nc3c(S(=O)(=O)c4ccccc4)nnn3c3ccccc23)c1	-3%	25µM*
O=C(CSc1nnc(-c2ccccc2)o1)n1c2c(c3ccccc31)CCCC2	0%	25µM*
COc1ccc(-n2c(Cc3cccn3C)nnc2SCC(=O)Nc2ccc(C)cc2)cc1	-6%	19%
CCSc1nnc([C@@H](N)Cc2c[nH]c3ccccc23)o1	2%	7%
C=C[C@@H]1CN2CC[C@H]1CC2[C@H](O)c1ccnc2ccccc12 (some centres not stated)	4%	-3%
Cc1ccccc1C(=O)Nc1ccc(C(=O)NNC(=O)CCCOc2ccc(Cl)cc2Cl)cc1	3%	10µM*
O=c1c(N2CCN(c3cccc(Cl)c3)CC2)csc2ccccc12	-6%	-2%
COc1ccc(-c2csc(NC(=O)c3ccccc3NS(=O)(=O)c3ccc(C)cc3)n2)cc1	-14%	?
Cc1cccc(Nc2ncnc3c2cnn3C)c1C	1%	-3%
COc1ccc(NC(=O)CSc2nc(O)cc(=O)n2C)cc1	-25%	16µM*
SMILES	Cruzain Triton	Cruzain inh noDet
Cc1cc2nc(-c3ccc(SCC(=O)Nc4ccc(S(=O)(=O)N5CCCC5)cc4)nc3)[nH]c2cc1C	-12%	?
CSc1cccc(NC(=O)c2ccc3c(c2)c(C)c(C)n3Cc2ccc(F)cc2)c1	3%	16µM*
CCN(c1ccccc1)c1cc(C)nc2nc(C)nn12	-4%	3%
CCc1cc2ccc(OC)cc2nc1SCC(=O)Nc1cc(C)on1	7%	10µM*
Cc1cccc2cc(CN(Cc3cccs3)Cc3nnnn3Cc3ccccc3)c(=O)[nH]c12	-1%	0%
Cn1c(=O)c2c(nc(SCC(=O)Nc3ccc(F)cc3)n2Cc2ccccc2F)n(C)c1=O	5%	-10%
Nc1ccc(N(c2ccccc2)c2ccc(N)cc2)cc1	-1%	32µM*
Clc1ccccc1C(Nc1cnccn1)Nc1cnccn1	5%	8%
CCc1cc2ccccc2nc1SCC(=O)Nc1cc(C)on1	1%	-8%
Cc1ccc(Cl)cc1Nc1nc(-c2sc(NC(=O)c3ccco3)nc2C)cs1	-3%	25µM*
COc1cc(-c2nc(-c3ccc(NC(=O)c4ccc5c(c4)OCO5)cc3)no2)cc(OC)c1OC	-3%	?
C[C@@H]1C(c2ccccc2)=NN(c2ccc(Br)cc2)[C@H]1C(=O)N1CCOC1=O	-2%	?
O=C(Nc1nc(-c2ccccc2)cs1)C1COc2ccccc2O1 (configuration not stated)	-3%	25µM*
CCOC(=O)N1CCC(NC(=O)c2ccc3c(c2)N(Cc2ccc(F)cc2)C(=O)c2ccccc2S3(=O)=O)CC1	-1%	?

Screening results as filed in PubChem.
